# Sampled rows, rich in hits. Any-hit rate of the full collection: about 10%.
# IMPase cell inh = IMPase inhibition in cells. P97697. CHO-M1 cells, IP1 accumulation, HTRF TR-FRET ratio. inhibition (IP1 accumulation), % at 46.1 µM. 120,000 tested, under 10 active. AID 901; active = well fitted curve in the direction sought with a large enough effect in the signal ratio, not every such curve was filed as active; inconclusive = small, poorly fitted or top-dose-only effect, or a change in a side signal; inactive = no such curve, though single readings can be large or run the other way; the % refers to the signal ratio;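 also: cells stimulated with carbachol in lithium chloride buffer; plate controls were DMSO basal wells for no effect and reference inhibitor wells for full effect; higher means more IMPase inhibition seen as more IP1 and lower FRET ratio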
#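 Seeded CHO-M1 cells were dosed with compound at up to 46 uM, stimulated with carbachol for 30 min, then lysed in IP-One detection reagents. Higher IP1 lowers the TR-FRET signal.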
# PNC assembly inh = inhibitors of perinucleolar compartment assembly; activity change (PNC), negative = inhibition, % at 10 µM; PC3M PTB-GFP, PNC prevalence imaging, 16 h; hits give low values; actives 3.1% (n = 140,000);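 active = readout at or below -70, meaning at least 70% loss of cells showing the perinucleolar compartment, a nuclear body marking cancer cells; inconclusive = readout between -30 and a set limit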;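 also: plate controls were DMSO wells for no effect and camptothecin positive control wells for full effect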
#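 PC3M cells stably expressing PTB-GFP, 750–1000 cells/well, treated 16 h at 37 °C with compound (23 nl of library stock), in duplicate. After paraformaldehyde fixation and Hoechst stain, imaged at 20x; PNC prevalence scored by image analysis.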
# Luc counter = blocks Kinase-Glo luciferase, a counter-screen artifact; Kinase-Glo luciferase, ATP luminescence, 8 min; Potency, µM (doses to about 38.3 µM), for the others: at the highest dose activity change, negative = inhibition, most hits filed as inhibitors; actives 0.28% (n = 200,000); Q27757; active = well fitted inhibition curve with a large enough effect; inconclusive = small, poorly fitted or top-dose-only effect; also: potency is read from the fitted curve at half-maximal effect; nearly all actives have a fitted effect of over 60% in size
#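 Compound is pinned into ATP-containing buffer (10 uM ATP, imidazole pH 7.2, 7 mM MgCl2). Kinase-Glo luciferase reagent is then added. Light output is recorded following an 8-min room-temperature incubation.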
# Lamin A splicing = modulators of lamin A splicing; AID 1487; Potency, µM (titrated, usually from 46.1 µM), inactives show top-dose ratio change, negative = inhibition, hits mostly inhibitors; HeLa LMNA splicing GFP/RFP minigene ratio, 48 h; actives 0.01% (n = 200,000); active = well fitted inhibition curve with a large enough effect in the signal ratio, with a control signal flat, not every such curve was filed as active; inconclusive = small, poorly fitted or top-dose-only effect, or effect the other way, or a change in a side signal; the % refers to the signal ratio; also: potency is read from the fitted curve at half-maximal effect
#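 Read-out is the ratio of GFP to DsRed2 object intensity, acquired by 488 nm laser-scanning cytometry on HeLa lamin A-EGFP minigene reporter cells. Compound incubation 48 hrs at 37 °C in Opti-MEM with 2% FBS; DMSO 0.5% final.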
# HPGD block = inhibitors of human 15-hydroxyprostaglandin dehydrogenase (HPGD). purified HPGD, NADH fluorescence kinetic, PGE2 substrate. Potency, µM, for inactives: at the top dose activity change, negative = inhibition, actives largely listed as inhibitors. actives 4.3% (n = 150,000); also: potency is read from the fitted curve at half-maximal effect
# Target sequence (P15428 whole entry, looked up): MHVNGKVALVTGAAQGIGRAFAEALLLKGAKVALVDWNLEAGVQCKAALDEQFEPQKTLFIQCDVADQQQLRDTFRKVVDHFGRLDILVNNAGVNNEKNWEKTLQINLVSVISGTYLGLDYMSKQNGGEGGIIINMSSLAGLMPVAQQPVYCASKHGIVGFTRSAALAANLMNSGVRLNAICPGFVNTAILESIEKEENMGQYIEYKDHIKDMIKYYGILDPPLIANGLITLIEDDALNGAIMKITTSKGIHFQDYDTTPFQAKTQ
#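 20 nM HPGD preincubated 15 min at room temperature with compound in 50 mM Tris-HCl pH 8, 0.01% Tween 20. Started with 1 mM NAD+ and 30 uM prostaglandin E2; NADH fluorescence (360/450 nm) read 5 times over 30-s intervals, last minus first.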
# ALDH1A1 inh = ALDH1A1 (human) enzyme inhibition. Purified ALDH1A1, NADH fluorescence, propionaldehyde substrate. Potency, µM (top dose mostly 75.3 µM), for the others: at the top dose activity, negative = inhibition, actives largely listed as inhibitors. actives 7.3% (n = 220,000). AID 1030;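 also: potency is read from the fitted curve at half-maximal effect; plate controls were no enzyme wells and a reference inhibitor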
# Target sequence (P00352 whole entry, looked up): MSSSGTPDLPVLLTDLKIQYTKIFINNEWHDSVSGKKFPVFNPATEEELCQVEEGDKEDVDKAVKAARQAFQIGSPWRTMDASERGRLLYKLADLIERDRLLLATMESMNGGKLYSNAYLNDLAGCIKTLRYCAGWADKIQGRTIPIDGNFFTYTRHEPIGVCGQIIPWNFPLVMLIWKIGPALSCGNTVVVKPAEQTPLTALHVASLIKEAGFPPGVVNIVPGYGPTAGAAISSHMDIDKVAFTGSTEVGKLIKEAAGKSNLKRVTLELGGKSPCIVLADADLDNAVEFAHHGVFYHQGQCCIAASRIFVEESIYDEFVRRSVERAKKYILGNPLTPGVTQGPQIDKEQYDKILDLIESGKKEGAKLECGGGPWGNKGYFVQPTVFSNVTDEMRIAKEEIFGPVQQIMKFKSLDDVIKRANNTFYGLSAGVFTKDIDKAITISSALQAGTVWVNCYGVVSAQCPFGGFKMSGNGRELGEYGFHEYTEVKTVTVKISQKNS
# Starred values were filed as active, the others as inactive; ? = inconclusive; · = not tested or not shown; [ ] = dose if it differs, or a comment. Unless noted, calls follow the shape of the dose curve; as a rule, active = well fitted inhibition curve with a large enough effect (not every such curve was filed as active); inconclusive = small, poorly fitted or top-dose-only effect, or another doubt; inactive = no such curve, though single readings can be large or run the other way. Unless noted, % is scaled to controls: 0 for no effect and ±100 for the full control effect.
SMILES,IMPase cell inh,PNC assembly inh,Luc counter,Lamin A splicing,HPGD block,ALDH1A1 inh
CCC1SC2=NC(C)=C(C(=O)OCC(C)C)C(/C=C/c3ccccc3OC)N2C1=O (stereo not given),14,-7,1%,3%,-24%,-11%
Cc1ccc(C)n1-c1ccc(-c2ccn[nH]2)cc1,·,·,2%,-1%[46 µM],·,?
Cc1[nH]nc2c1C(c1ccccc1F)NC2=O (stereo not given),-2,-103*,1%,1%,-9%,3%
Cc1cc(NC(=O)c2cnn3c(C(F)F)cc(-c4ccccc4)nc23)no1,19,-21,1%,0%,-11%,?
COc1ccccc1NC(=O)N1CCC(C(=O)c2ccc(F)cc2)CC1,?,-15,-3%,-1%,-9%,1%
O=C(CSc1nnc(Cn2nnc(-c3ccccc3)n2)n1-c1ccccc1)Nc1ccccc1,4,?,-4%,16%,-7%,4.5µM*
C(=C\c1ccccc1)/CNCC1CCCO1 (stereo not given),·,·,0%,·,·,25µM*
CCC(C)NC(=O)c1ccccc1NC(=O)c1ccc(CSc2ccccc2)cc1 (stereo not given),1,0,2%,6%,-6%,4%
COc1ccc(-c2nc3cnc(N4CCN(C)CC4)nc3n(Cc3ccc(F)cc3)c2=O)cc1,·,·,·,12%,·,?
COc1ccc(NC(=O)CCS(=O)(=O)c2cccc3nonc23)c(OC)c1,-4,?,2%,-1%,-1%,?
CCCCCC(O)/C=C/C=C\CCCCCCCC(=O)O (stereo not given),·,·,-2%,·,-2%,4%
CC#CCN1c2ccccc2[C@]23C[C@@H](C(=O)OC)N(S(=O)(=O)c4cccs4)C2=NC(C(=O)OC)=C(C(=O)OC)[C@H]13,·,·,-2%[7.66 µM],-5%[9.22 µM],1%,4%[13.5 µM]
CC1CCCC(C)N1C(=O)Cc1ccccc1 (stereo not given),9,-2,0%,0%,20µM*,?
CN(C)c1ccc(C(=O)OCC(=O)c2cccs2)cc1,·,-113*,0%,10%,-11%,8%
O=C(NCCc1csc(-c2cccc(F)c2)n1)C(=O)Nc1cc(F)ccc1F,·,·,·,-1%[46 µM],·,·
Cc1sc(NC(=O)c2cc(-c3ccc(Cl)cc3)nc3ccccc23)c(C(N)=O)c1C,9,25,0%,?,13µM*,25µM*
CCOC(=O)c1ccc(NC(=O)c2c(NCc3cccs3)sc3c2CCCCC3)cc1,·,·,·,10%[46 µM],·,·
CCOCC(=O)Nc1ccc(S(=O)(=O)NCCc2ccccc2)cc1,-3,3,0%,?,-5%,10µM*
Cc1ccc(Cl)cc1NC(=O)CSC(N)=O,-3,?,3%,2%,-7%,1.6µM*
Cc1cc(-c2n[nH]c(=S)n2/N=C/c2ccc(C)s2)n[nH]1,·,18,-1%,8%,25µM*,-10%
COc1cccc(Nc2nc3cc(Cl)c(Cl)cc3nc2-n2nc(C)cc2C)c1,-1,·,·,·,·,·
CC(C)C(=O)OC1=CN(Cc2ccccc2)S(=O)(=O)c2ccccc21,·,·,·,22%[46 µM],·,·
Cc1cc(C)c(C#N)c(SCC(=O)N2CCCCC2)n1,13,18,-2%,2%,-27%,13µM*
Nc1ccc(N(CCO)CCO)cc1,·,·,-9%,9%[46 µM],·,16µM*
CCOC(=O)c1c(NC(=O)c2ccc(N3C(=O)[C@@H]4[C@H](C3=O)[C@H]3C=C[C@@H]4C3)cc2)sc2c1CC(C)CC2 (stereo not given in full),·,-125*,-3%,-9%,?,?
SMILES,IMPase cell inh,PNC assembly inh,Luc counter,Lamin A splicing,HPGD block,ALDH1A1 inh
CN(C)c1ncnc2ccc(-c3cccc(C#N)c3)cc12,·,·,·,?,·,32µM*
Cc1cccc(OCCOc2ccccc2C=C(C#N)C#N)c1,·,32,-1%,?,-5%,7.1µM*
O=C(NCc1ccc(Cl)cc1)C(=O)Nc1ccc(Br)cc1,-1,·,·,·,·,·
COc1ccc(CNC(=O)CSCc2c(F)cccc2Cl)cc1,·,·,-5%,·,·,2.2µM*
COc1ccc(C(=O)COC(=O)CNC(=O)C2CCCCC2)c(OC)c1,-11,-16,3%,17%,25µM*,?
O=C(c1sc2cc([N+](=O)[O-])ccc2c1Cl)N1CCOCC1,·,13,-4%,-15%,16µM*,-2%
C/C(N)=C(/C#N)C(=O)CSc1nnc(Nc2c(C)cccc2C)s1,5,?,10%,?,-17%,?
O=C(NC1CCCc2ccccc21)C1CCN(S(=O)(=O)N2CCCCCC2)CC1 (stereo not given),-3,-21,1%,11%,-6%,4.5µM*
CCCCOc1ccc(Cc2n[nH]c(=S)n2N)cc1,·,62,7%,?,2.5µM*,10%
Nc1nc(Nc2ccccc2)nc2ccccc12,0,11,11µM*,1%,-10%,14%
COCCn1c(=O)c(-c2ccc(Cl)cc2)nc2cnc(Oc3cccc(Cl)c3)nc21,·,·,·,20%,·,?
C=CCNC(=O)c1ccc(-c2nc(-c3ccc(Cl)c(Cl)c3)cs2)cc1,1,57,3%,?,-23%,0%
O=C(CCS(=O)(=O)c1cc2c(cc1Cl)NC(=O)CO2)NCCc1ccc(Cl)cc1,·,·,·,6%[46 µM],·,·
Cc1ccc(S(=O)(=O)CCSC(=N)N)cc1,·,·,-1%,?,·,0.11µM*
COc1ccccc1Cn1nnc2c(=O)[nH]c(C3CCN(C(=O)c4ccc(C)cc4)CC3)nc21,5,9,-1%,25%,?,1%
COC(=O)C1=C(C(=O)OC)[C@@H]2N(C)c3ccccc3[C@@]23C[C@@H](C(=O)OC)N(S(=O)(=O)c2ccc(C(F)(F)F)cc2)C3=N1,·,·,-8%[7.66 µM],9%[9.22 µM],-2%,2%[13.5 µM]
Cn1sc(NC(=O)c2ccccc2Cl)nc1=O,3,?,-4%,8%,14µM*,11µM*
CC(C)(C)c1cc(=O)[nH]c(SCc2ccccc2)n1,·,·,-1%,·,·,-11%
O=C(c1cc2ccccc2oc1=O)N1CCN(c2ccc(F)cc2)CC1,2,·,·,·,·,·
O=C(CCc1nc(-c2ccccc2)no1)NCc1cccnc1,1,-17,-1%,-7%,-7%,1%
CCOC(=O)c1ccc(S(=O)(=O)Nc2nc3cc(S(=O)(=O)NC4=NCCCCC4)ccc3s2)cc1,·,·,0%,-25%[46 µM],·,25µM*
CNC(=S)N1CCN(C(c2ccccc2)c2ccccc2)CC1,·,·,0%,?,·,2µM*
CCOc1ccc(C(=O)NCC(c2ccc3c(c2)OCO3)N2CCN(c3ccc(F)cc3)CC2)cc1 (stereo not given),·,·,·,-5%[46 µM],·,·
O=C(Oc1ccc(C(=S)N2CCCCC2)cc1)c1ccccc1F,·,·,-1%,·,·,8.9µM*
